Screening data as filed in PubChem BioAssay.
CYP2C19 activ = activators of human cytochrome P450 2C19; P33261; recombinant CYP2C19, luciferin-H EGE luminescence; hits give high values; 0 = fully inhibited enzyme, 1 = untreated enzyme; activation factor at 5 µM; 96,000 tested, under 10 active;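 active = activation factor of at least 2 at 5 µM in the primary screen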;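 note: 0 = wells with 2.5 mM tranylcypromine and 1 = vehicle-only wells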
Cav3 T inh = human Cav3.2 channel inhibition, primary screen; O95180; Cav3.2-expressing cells, Fluo-4 calcium fluorescence FDSS; hits give low values; B-score at 10 µM; hit rate 4% among 100,000;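 active = single-dose well whose peak fluorescence ratio is a statistical outlier from its plate by either plate-standardised score or position-corrected B-score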
CYP2C9 inhib = inhibitors of human CYP2C9; P11712; CYP2C9 Supersomes, luciferin-H conversion, luminescence; inhibition, % at 5 µM; hit rate 20% among 96,000; AID 777;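 active = blocking of liver enzyme CYP2C9 beyond about 50% at 5 µM, limit read from the data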
CYP2C19 inhib = human CYP2C19 inhibition. P33261. CYP2C19 Supersomes, luciferin-H EGE luminescence, 30 min. inhibition, % at 5 µM. hit rate 21% among 96,000;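 active = CYP2C19 inhibition above a set limit at 5 µM in the primary screen, cut at about 50% in these data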;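 note: plate controls were negative control wells for no effect and 2.5 mM tranylcypromine positive control for full effect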
CYP2C9 activ = activators of human CYP2C9 | P11712 | recombinant CYP2C9, luciferin-H conversion, luminescence; hits give high values; factor 1 = untreated enzyme, 0 = blocked | activation factor at 5 µM | hit rate 1.4% among 96,000 | AID 1024;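 active = activation factor of 2 or more for CYP2C9 at a 5 µM dose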;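 note: 0 = sulfaphenazole-blocked wells and 1 = vehicle-only wells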
Starred values were filed as active, the others as inactive; · = not tested or not shown. Sampled rows, rich in hits. Any-hit rate of the full collection: about 27%.

SMILES | CYP2C19 activ | Cav3 T inh | CYP2C9 inhib | CYP2C19 inhib | CYP2C9 activ
O=C(COC(=O)c1cccc(S(=O)(=O)N2CCN(c3ccccc3)CC2)c1)NCc1ccco1 | 0.2 | -2.3 | 44 | 78* | 0.6
CCOc1ccc(S(=O)(=O)N2CCN(c3ccccc3OC)CC2)c2cccnc12 | 0.5 | 0.041 | 58* | 49 | 0.4
CC(CCc1ccccc1)NC(=O)CSc1nnnn1C (centres undefined) | 0.8 | 0.095 | -19 | 20 | 1.2
CCOC(=O)N1CCC(NC(=O)c2cccn3c(=O)c4cc(Br)ccc4nc23)CC1 | 0.4 | 0.17 | 86* | 64* | 0.1
COc1ccc(N2CSC3=C(C#N)C(c4cccc(OC)c4OC)CC(=O)N3C2)cc1 (centres undefined) | 1 | 0.086 | 7 | -3 | 0.9
Cc1ccc(/C=C2/CCc3c([nH]c4ccccc34)C2=O)cc1 | 0.4 | · | 24 | 63* | 0.8
CCC(c1nnnn1Cc1ccc2c(c1)OCO2)N1CCN(c2ccccc2)CC1 (centres undefined) | 0.3 | -1.4 | 81* | 68* | 0.2
CCCN1Cc2cccc(C(=O)Nc3cc(OC)cc(OC)c3)c2C1=O | 0.9 | 0.46 | 46 | 12 | 0.5
Cc1ccc(C(=O)OCC(=O)Nc2sc3c(c2C#N)CCCCC3)cc1NC(=O)c1ccco1 | 0.4 | -3.8* | 92* | 60* | 0.1
CCCc1nc2ccccc2[nH]1 | 1 | 0.58 | -25 | 2 | 1.2
O=C(NCc1ccc(F)cc1)C(=O)NCC1OCCN1C(=O)c1ccc(Cl)cc1 (centres undefined) | · | 1.6 | · | · | ·
Cc1ccc(CCNC(=O)C23CN(Cc4ccccc4)CC2C(c2ccc([N+](=O)[O-])cc2)=NO3)cc1 (centres undefined) | 0.7 | -1.9 | 3 | 34 | 1
CC(C)NS(=O)(=O)c1ccc(OCC(=O)N2CCCC2)cc1 | · | 0.094 | · | · | ·
COc1ccc(N2CCN(C(=O)CSc3ccccc3)CC2)cc1 | 1 | -0.25 | 11 | 4 | 0.9
COCc1c(C(=O)OCC(=O)N2c3ccccc3CC2C)oc2ccccc12 (centres undefined) | 0.5 | -1.6 | -8 | 53* | 1.1
Nc1nc(CN2CCN(c3ccccc3)CC2)nc(N2CCCc3ccccc32)n1 | 0.4 | -3 | 60* | 62* | 0.4
COc1ccc(S(=O)(=O)n2nc(OC(=O)c3ccccc3Br)cc2N)cc1 | 0.6 | · | 93* | 45 | 0.1
COc1c(F)c(F)c(C(=O)O)c(Nc2ccccc2)c1F | 0.9 | 0.008 | 0 | 14 | 1
CCCCOc1c(Br)cc(/C=C2\N=C(C)OC2=O)cc1OCC | 0.9 | 0.66 | 15 | 6 | 0.8
CCc1ccc(C(=O)Nc2cc3c(cc2Cl)OCCCO3)cc1 | 0.9 | -0.91 | -117 | 7 | 2.2*
COC(=O)c1ccc(CSc2nc(N3CCOCC3)c3c(c2C#N)CC(C)(C)OC3)o1 | 0.3 | -2.2 | 98* | 69* | 0
CCOC(=O)N1CCC(Nc2c(NCCCN(C)Cc3ccccc3)c(=O)c2=O)CC1 | 1 | -0.4 | -2 | -2 | 1
COc1ccc(S(=O)(=O)N2CCCC(C(=O)O)C2)cc1 (centres undefined) | 1 | · | -29 | 3 | 1.3
Cc1cc(C)c(S(=O)(=O)N2CCC(C(N)=O)CC2)cc1C | 0.6 | -0.51 | -133 | 38 | 2.3*
N#Cc1ccc(C23CC4(C2)[C@H](CN(CC2CCCCC2)[C@@H]4c2ccccc2)C3c2ccc(C(F)(F)F)cc2)cc1 (some centres undefined) | · | -0.89 | · | · | ·
SMILES | CYP2C19 activ | Cav3 T inh | CYP2C9 inhib | CYP2C19 inhib | CYP2C9 activ
COC(=O)c1ccccc1S(=O)(=O)Nc1ccc(OC)nc1 | 0.2 | 0.28 | 23 | 85* | 0.8
Cc1cc(NS(=O)(=O)c2ccc(NC(=O)C(C)Oc3ccc(Cl)cc3)cc2)no1 (centres undefined) | 1 | -0.21 | -10 | -3 | 1.1
CCCCCCCCN1[C@@H](CC(=O)O)c2ccc(C(F)(F)F)cc2S1(=O)=O | · | -1.2 | · | · | ·
CCCOc1ccccc1NC(=O)c1c(-c2ccccc2)noc1C | 1 | -4.8* | -15 | 4 | 1.1
CC(c1ccccc1)n1c(-c2ccncc2)n[nH]c1=S (centres undefined) | 0.2 | · | 65* | 78* | 0.3
COc1ccc(/C=N/n2cnnc2)cc1COc1ccccn1 | 1 | -1 | 1 | 3 | 1
O=C(CCn1c(SCC(=O)NCc2ccco2)nc2ccccc2c1=O)NCCc1ccccc1 | 0.2 | -0.18 | 85* | 77* | 0.1
CCNC(=O)CSc1nnc(-c2cccc(S(=O)(=O)N(CC)CC)c2)n1CCc1ccccc1 | 1.2 | 1.4 | 12 | -17 | 0.9
